Columns and labels:
ETS1 [1] = target: T1, ETS1 (UniProt P14921); experiment: ETS1 binding intensity (PBM fluorescence), ETS1 alone (arbitrary fluorescence units); higher = stronger binding; conditions: ETS1 concentration 1 nM; RUNX1 concentration 0 nM
T1 sequence: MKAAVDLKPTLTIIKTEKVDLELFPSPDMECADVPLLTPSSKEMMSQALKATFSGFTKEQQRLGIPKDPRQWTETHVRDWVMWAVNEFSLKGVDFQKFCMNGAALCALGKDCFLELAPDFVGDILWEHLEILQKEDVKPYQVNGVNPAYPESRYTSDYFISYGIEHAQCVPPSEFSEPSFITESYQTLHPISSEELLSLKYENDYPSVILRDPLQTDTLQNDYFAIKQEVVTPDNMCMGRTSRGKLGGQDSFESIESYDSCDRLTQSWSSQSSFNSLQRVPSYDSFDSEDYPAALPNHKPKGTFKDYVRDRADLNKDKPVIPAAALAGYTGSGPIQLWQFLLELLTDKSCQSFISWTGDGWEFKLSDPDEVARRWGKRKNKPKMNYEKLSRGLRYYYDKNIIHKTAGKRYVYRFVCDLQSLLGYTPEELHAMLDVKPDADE

ETS1 [2] = target: T1, ETS1; experiment: ETS1 binding intensity (PBM fluorescence) in presence of RUNX1, normalised to ETS1-only experiment (arbitrary fluorescence units); higher = stronger binding; conditions: ETS1 concentration 1 nM; RUNX1 concentration 25 nM

Sequence	ETS1 binding intensity (ETS1 [1])	ETS1 binding intensity (ETS1 [2])
TAGGTTAGAATAAGAGGAAACCTCAAACCAGAACCC	579	991
GCTGTAGGAAATGTTATTCGCCGCGGTCAGGACAGG	546	710
CGGGCCCGACGGAAACCATGTTTGTGGCTCGCAGCA	744	699
GATACTCTTCCTGTCATCCCATCCCCACAGCCTTAG	503	501
CGGGGCATGCCGGACGCTGTGGTCCTGAAGGCCTGG	536	423
GCCGTGAGAAACATCCTGCCTAACCACCTGACTACA	618	678
TGAATCATGACAGAGGAAGTGTGGTTCTGTGATTAC	1760	2090
GGCCGGAAAGGGTCTTGAGAGGAGGTGGTTGCCTTA	633	519
GCTCGCGTCATCCTGCAGCGCCGACACCACAGACAC	501	505
GCCCCTCTTCCTGACTCACACAACCGCCTCTAGTCT	457	330
AGGGTGTACTCGGAAGTTTCGAGTGGTTGCTTGGTT	451	513
GATTAAGAGGAAGTGTGTGTGATTATTACCGCTGGA	1310	1540
ACAGTTTCCTTGCTGTGATGTCAGCCCCCGCCGCAG	709	682
TGAGTCATTTCCTGGGTGGGGGCCACAAGACCAGGT	540	553
CTGGGGCTGAGGGAGGGATGTGGTGGGGCCCAGGCT	411	521
ACGCTGGAATCGCGGAAACCGCCGGTGCACGTTGGA	531	627
GACGGGATGTAGGTTTTCAGCCGTGGCCACAGGAGA	496	559
AGGGAGACCGGGCCGGATTGCGGGGAGTGAGCAGGT	543	360
GAGCACATTTCCTTTTGCTTCCAGATACCACAGTGA	445	412
TACCGCTGCTTCCTGCCTGCGCGGTGAGCCTGTGCC	829	802
CCACTCCCAGCTCCATCCTGTGGGTAGAACTCAGTG	477	452
ACCGGAAGGGCGGGGGCGTGGCGAGGTACCGCAGAC	1170	2850
TCCCGAGAGTGCGGCGGAAACCACGCGGCGCCGCCG	1360	1570
GACAGGATACAAGAATTCCGCGGACTGCCGCAGTCG	642	649
CTCCCCCAGCACATCCTCTGCCACCGCTGCCTTTCC	579	361

Sequence	ETS1 binding intensity (ETS1 [1])	ETS1 binding intensity (ETS1 [2])
TGTTGCACATGTTCAGGATGTGGTAGACAGCTTTCA	1410	3040
GCGATACGAGACTTCCTGCGGGCTCGTGACATCAGC	518	650
AGCAGATTTGCTGCAGGAAACCACCGAGTCTCACGG	1130	1490
AACCAAGAGGATTTCCTGCCCACACACTCAGCGTCT	870	751
GGAAAGCGGAAGAAAAAAGCAAGATGGGACCGCAAG	445	928
AAGCAGAGCTCAGGATGTGGTGCCGTGCGAGGGCGG	697	847
TGAGAAGGCAGGATAAGTGACCACATATTTATGCCA	435	874
TTTACGGGATGTAGGCGGCGGCGGCGGTAGTGGTAG	701	771
ACCAGGATGTAGTTTAGCTTAGGGGTGGTTATATCG	603	494
AGCCGGAGGCGGAAGGAGCAGCGCTACCGCAGCGTC	639	1130
GTCGTCAGCGTCTTCCTGTCAGCGGTCGGCAGAGCC	706	562
AACATTACGGAAGTTTCTCTACCCATGCGGTGTCTC	521	683
CCGCCCACTTCCGTGTGGCCGCCGATTGGTTTTGCC	491	516
CAGGCCTGTGATTTCCTCTGAGTGGTTTTCTTGGCC	465	401
GCTCTGGCGGAAGATGTCCCTGCGGTGCAGCTGCCG	397	465
AGCGGATTCCGGACATAACAATCTACAGCGGTCTTA	444	417
TAAATACCTCACAGGAAATTTGAGGTTGGATGAGAT	2010	2320
GCACGTGTTTCCTGGGGCTGCACCACAGCACCACAC	444	497
AAGTCAGAGTTTACTTCCGAACCCACAGTGCCAAGC	423	486
TGCCGGAAGCCCGCCAGGCACAGGACCCGCAGGGGT	588	545
CCTCATTTCCGGGCTGTTTGCGCGCAAGCCCACATC	1090	968
TGAGGAAGTGTAAGTCACAATAAGAAGCCACATATA	564	519
GGGCTTCAGCGGATGAACAAGGTTACCACGGGGAGT	459	504
CAGCTAGAGGAAGCGCTTCGCCCGCGAACCACAGGG	375	705
